Several values for one entry are separate records, joined by “and”; a condition that tells them apart may be missing. Equal entries are not always repeated. Records with an inconclusive call do not appear. A call without a number means that no potency is given here. Some structures have more than one record in an assay (separate samples or runs), and their calls can disagree. Activity calls are given as the source filed them. Unless noted, calls follow the shape of the full dose curve.
Assays:
[1] = Nuclear factor erythroid 2-related factor 2/antioxidant responsive element (Nrf2/ARE) small molecule agonists: qHTS cell viability counter screen in human keratinocytes (AID 1919968; active = well fitted curve in the direction sought with a large enough effect in the repeat runs; an effect the other way counts as inactive or inconclusive; also: nearly all actives have a fitted effect of over 55% in size; also: potency is read from the fitted curve at half-maximal effect)
Summary of the method: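 KeratinoSens cells (HaCaT keratinocytes stably carrying an ARE-luciferase reporter) were seeded at 1,500 cells/well and rested 5 h at 37 C/5% CO2. They were then exposed to compounds in DMSO for 23 h. Viability was read by CellTiter-Fluor fluorescence after 1 h.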

[2] = Nuclear factor erythroid 2-related factor 2/antioxidant responsive element (Nrf2/ARE) small molecule agonists: luciferase reporter gene qHTS assay in human keratinocytes (AID 1919969); also: nearly all actives have a fitted effect of over 35% in size; also: potency is read from the fitted curve at half-maximal effect
[3] = target: Gonadotropin-releasing hormone receptor (Homo sapiens) (UniProt P30968); assay: Human gonadotropin-releasing hormone receptor (GnRHR) small molecule agonists, calcium flux assay in GnRHR-HEK293 cells (AID 1920063); also: nearly all actives have a fitted effect of over 35% in size
Gonadotropin-releasing hormone receptor (Homo sapiens), sequence (P30968 whole entry, looked up): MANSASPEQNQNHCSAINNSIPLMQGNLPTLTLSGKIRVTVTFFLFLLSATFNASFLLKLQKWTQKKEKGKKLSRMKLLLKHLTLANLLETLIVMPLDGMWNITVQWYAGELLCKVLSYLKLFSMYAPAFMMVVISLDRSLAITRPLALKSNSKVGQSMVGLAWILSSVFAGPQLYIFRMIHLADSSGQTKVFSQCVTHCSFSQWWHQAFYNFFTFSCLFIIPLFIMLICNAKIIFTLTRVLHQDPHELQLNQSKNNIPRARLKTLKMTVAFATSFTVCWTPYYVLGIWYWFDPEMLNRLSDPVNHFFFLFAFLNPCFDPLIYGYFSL
Summary of the method: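 HEK293 cells stably expressing human GnRHR were plated 18 h at 37 °C, loaded with calcium dye 1 h at 37 °C, then given compound in agonist mode; fluorescence (Ex/Em 480/540) read kinetically for 3 min at 1 s intervals.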

[4] = target: KiSS-1 receptor (Homo sapiens) (UniProt Q969F8); assay: Human kisspeptin (KISS1R) small molecule agonists, calcium flux assay in KISS1R-HEK293 cells (AID 1920064; active = well fitted curve in the direction sought with a large enough effect in the repeat runs; an effect the other way counts as inactive or inconclusive)
KiSS-1 receptor (Homo sapiens), sequence (Q969F8 whole entry, looked up): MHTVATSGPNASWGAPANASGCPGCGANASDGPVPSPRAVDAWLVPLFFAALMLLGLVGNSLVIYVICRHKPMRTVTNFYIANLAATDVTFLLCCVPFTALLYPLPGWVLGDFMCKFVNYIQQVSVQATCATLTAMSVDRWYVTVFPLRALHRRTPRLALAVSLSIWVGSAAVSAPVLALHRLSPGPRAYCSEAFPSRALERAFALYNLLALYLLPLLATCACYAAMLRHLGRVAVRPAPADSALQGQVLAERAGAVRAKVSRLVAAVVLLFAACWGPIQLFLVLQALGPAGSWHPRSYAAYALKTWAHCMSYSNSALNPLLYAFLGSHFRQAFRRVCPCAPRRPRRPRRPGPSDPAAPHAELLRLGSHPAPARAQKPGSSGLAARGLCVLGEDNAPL
Summary of the method: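 HEK293 cells stably expressing human KISS1R were plated 18 h at 37 °C, loaded with calcium dye for 1 h at 37 °C, then given compound by pin tool. Fluorescence (Ex/Em 480/540) was read kinetically for 3 min.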

[5] = p53 small molecule agonists, cell-based qHTS assay with human liver microsomes: qHTS cell viability counter screen (AID 1963579); also: nearly all actives have a fitted effect of over 45% in size
Summary of the method: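 After the 460/530 nm beta-lactamase read, CellTiter-Glo was added to the same wells and luminescence measured after 30 min at room temperature, giving viability of p53RE-bla cells treated 16 h with compounds plus microsomes and NADPH.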

[6] = p53 small molecule agonists, cell-based qHTS assay with rat liver microsomes: qHTS cell viability counter screen (AID 1963580); also: nearly all actives have a fitted effect of over 45% in size
Summary of the method: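 p53RE-bla HCT-116 cells (4,000/well) rested 5 h at 37 C, then given Tox21 compounds in DMSO with rat liver microsomes (0.5 mg/mL final) plus NADPH (0.5 mg/mL final) for 16 h at 37 C. Viability read by CellTiter-Glo luminescence after 30 min at room temperature.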

[7] = p53 small molecule agonists, cell-based qHTS assay: qHTS cell viability counter screen (AID 1963581); also: nearly all actives have a fitted effect of over 45% in size; also: potency is read from the fitted curve at half-maximal effect
Summary of the method: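 p53RE-bla HCT-116 cells were exposed to compounds for 16 h at 37 C; after the beta-lactamase FRET read in the same wells, CellTiter-Glo was added and luminescence (intracellular ATP) read after 30 min at room temperature.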

[8] = target: 5-hydroxytryptamine receptor 2A (Homo sapiens) (UniProt P28223); assay: 5-hydroxytryptamine receptor 2A (HTR2A) small molecule antagonists, cell-based qHTS assay (AID 1963586); also: nearly all actives have a fitted effect of over 45% in size
5-hydroxytryptamine receptor 2A (Homo sapiens), sequence (P28223 whole entry, looked up): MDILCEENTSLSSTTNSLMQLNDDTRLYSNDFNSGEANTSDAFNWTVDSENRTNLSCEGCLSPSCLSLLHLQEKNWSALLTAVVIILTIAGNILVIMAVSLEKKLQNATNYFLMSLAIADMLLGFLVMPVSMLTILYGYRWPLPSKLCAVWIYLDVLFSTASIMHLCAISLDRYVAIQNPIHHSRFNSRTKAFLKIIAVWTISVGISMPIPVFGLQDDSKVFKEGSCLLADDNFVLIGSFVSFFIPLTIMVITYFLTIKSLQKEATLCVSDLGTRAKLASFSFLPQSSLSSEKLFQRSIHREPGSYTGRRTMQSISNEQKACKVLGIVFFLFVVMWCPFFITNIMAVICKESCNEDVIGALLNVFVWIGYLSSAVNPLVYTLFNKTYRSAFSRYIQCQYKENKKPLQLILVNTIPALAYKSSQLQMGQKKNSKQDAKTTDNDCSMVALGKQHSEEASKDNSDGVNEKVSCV
Summary of the method: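 Antagonist-mode intracellular calcium assay: DOI (4 nM) added after 5 min compound pre-incubation at room temperature to dye-loaded HTR2A-CHO cells. Fluorescence followed for 3 min, sampled every second.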

[9] = target: 5-hydroxytryptamine receptor 2A (Homo sapiens) (UniProt P28223); assay: 5-hydroxytryptamine receptor 2A (HTR2A) small molecule agonists, cell-based qHTS assay (AID 1963587); also: nearly all actives have a fitted effect of over 30% in size; also: potency is read from the fitted curve at half-maximal effect
Summary of the method: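 HTR2A-CHO cells, plated 18 h at 37 C/5% CO2, dye-loaded 1 h at 37 C; compounds in DMSO added by pin tool (agonist mode). Intracellular calcium flux read as kinetic fluorescence on FDSS over 2 min at 1 s intervals.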

[10] = target: Muscarinic acetylcholine receptor M1 (Homo sapiens) (UniProt P11229); assay: Cholinergic receptor muscarinic 1 (CHRM1) small molecule antagonists, cell-based qHTS assay (AID 1963588); also: nearly all actives have a fitted effect of over 40% in size
Muscarinic acetylcholine receptor M1 (Homo sapiens), sequence (P11229 whole entry, looked up): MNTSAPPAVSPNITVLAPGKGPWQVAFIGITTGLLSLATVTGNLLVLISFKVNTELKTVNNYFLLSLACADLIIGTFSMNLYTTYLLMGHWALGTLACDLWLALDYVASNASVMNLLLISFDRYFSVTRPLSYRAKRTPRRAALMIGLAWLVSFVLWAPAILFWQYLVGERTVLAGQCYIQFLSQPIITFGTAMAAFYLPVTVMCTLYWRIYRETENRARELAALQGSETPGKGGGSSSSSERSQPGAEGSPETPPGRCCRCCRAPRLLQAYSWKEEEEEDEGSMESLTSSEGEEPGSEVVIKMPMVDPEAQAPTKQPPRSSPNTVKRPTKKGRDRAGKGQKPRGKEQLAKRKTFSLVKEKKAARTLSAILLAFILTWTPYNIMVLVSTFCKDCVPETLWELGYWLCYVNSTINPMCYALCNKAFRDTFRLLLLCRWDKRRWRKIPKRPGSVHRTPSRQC
Summary of the method: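 CHRM1-CHO calcium-flux assay, antagonist mode. Cells were seeded 18 h, dye-loaded 1 h at 37 C and given compound for 5 min at RT, then acetylcholine was added at 50nM. FDSS fluorescence was read 3 min; 15 concentrations, three runs.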

[11] = target: Muscarinic acetylcholine receptor M1 (Homo sapiens) (UniProt P11229); assay: Cholinergic receptor muscarinic 1 (CHRM1) small molecule agonists, cell-based qHTS assay (AID 1963589); also: nearly all actives have a fitted effect of over 35% in size; also: potency is read from the fitted curve at half-maximal effect
Summary of the method: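 CHO cells stably expressing human CHRM1, seeded 18 h at 37 C/5% CO2, dye-loaded 1 h at 37 C, then given compound in agonist mode; intracellular calcium fluorescence read kinetically at 1 s intervals. Fifteen concentrations, three independent runs.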

[12] = cAMP Responsive Elements (CRE) small molecule agonists, cell-based qHTS assay (AID 1963590)
Summary of the method: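 CRE-bla HEK 293T cells in DMEM with 10% dialyzed FBS, NEAA, pyruvate and 25 mM HEPES were plated 18 h at 37 C/5% CO2, then exposed to compounds in DMSO for 3 h before LiveBLAzer B/G FRET substrate addition.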

[13] = cAMP Responsive Elements (CRE) small molecule antagonists, cell-based qHTS assay (AID 1963591; active = well fitted inhibition curve with a large enough effect in the signal ratio in the repeat runs, not every such curve was filed as active; the % refers to the signal ratio)
Summary of the method: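 CRE-bla HEK293T cells were plated 18 h at 37 °C/5% CO2, pinned with compound in DMSO, then stimulated with NKH477 at 0.25 uM final for 3 h. LiveBLAzer B/G FRET substrate was added and plates incubated 2 h at room temperature.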

[14] = target: Beta-2 adrenergic receptor (Homo sapiens) (UniProt P07550); assay: Adrenergic beta2 receptor (ADRB2) small molecule antagonists, cell-based qHTS assay (AID 1963592); also: series mostly up to about 92 µM; nearly all actives have a fitted effect of over 50% in size
Beta-2 adrenergic receptor (Homo sapiens), sequence (P07550 whole entry, looked up): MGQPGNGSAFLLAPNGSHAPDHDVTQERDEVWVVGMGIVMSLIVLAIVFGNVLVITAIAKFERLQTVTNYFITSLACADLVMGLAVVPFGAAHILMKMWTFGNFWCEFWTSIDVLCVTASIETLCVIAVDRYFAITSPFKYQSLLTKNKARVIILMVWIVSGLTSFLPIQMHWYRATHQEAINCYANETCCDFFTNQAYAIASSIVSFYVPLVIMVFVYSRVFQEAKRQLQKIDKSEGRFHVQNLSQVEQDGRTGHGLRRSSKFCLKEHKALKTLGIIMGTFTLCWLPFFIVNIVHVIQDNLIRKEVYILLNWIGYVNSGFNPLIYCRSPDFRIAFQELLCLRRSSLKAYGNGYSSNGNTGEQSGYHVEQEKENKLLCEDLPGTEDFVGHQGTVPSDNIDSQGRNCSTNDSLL
Summary of the method: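 Cells (CHO, stable ADRB2 overexpression) incubated 18-20hr at 37C; compounds added from DMSO; agonist mix (1nM isoproterenol, 100uM IBMX, 25uM Ro-20-1724) added; 0.5hr RT; d2-cAMP and anti-cAMP-cryptate added; 1hr RT; 665/615 nm read.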

[15] = target: D(2) dopamine receptor (Homo sapiens) (UniProt P14416); assay: Dopamine D2 receptor (DRD2) small molecule agonists, cell-based qHTS assay (AID 1963594); also: nearly all actives have a fitted effect of over 35% in size
D(2) dopamine receptor (Homo sapiens), sequence (P14416 whole entry, looked up): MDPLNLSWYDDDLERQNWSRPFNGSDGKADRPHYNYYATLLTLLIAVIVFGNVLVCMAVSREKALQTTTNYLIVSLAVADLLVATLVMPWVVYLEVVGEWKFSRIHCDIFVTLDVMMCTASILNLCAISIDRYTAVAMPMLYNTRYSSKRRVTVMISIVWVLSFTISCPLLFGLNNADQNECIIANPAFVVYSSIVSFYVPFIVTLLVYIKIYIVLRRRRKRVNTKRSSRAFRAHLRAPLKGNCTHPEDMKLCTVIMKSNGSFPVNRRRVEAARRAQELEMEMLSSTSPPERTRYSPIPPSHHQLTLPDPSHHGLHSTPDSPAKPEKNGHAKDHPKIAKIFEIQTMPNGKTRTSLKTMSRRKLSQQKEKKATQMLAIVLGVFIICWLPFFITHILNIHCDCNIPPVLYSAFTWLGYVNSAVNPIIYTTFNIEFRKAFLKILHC
Summary of the method: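 HEK293 cells stably expressing DRD2 were cultured 24 h at 37 C, then given Ro20-1724 (0.1 mM final) and compounds for 10 min at room temperature. NKH477 (200nM) was then added for 30 min. cAMP was read by HTRF.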

[16] = target: D(2) dopamine receptor (Homo sapiens) (UniProt P14416); assay: Dopamine D2 receptor (DRD2) small molecule antagonists, cell-based qHTS assay (AID 1963595; active = well fitted inhibition curve with a large enough effect in the signal ratio in the repeat runs, with a control signal flat; the % refers to the signal ratio)
Summary of the method: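 DRD2-HEK293; 0.1 mM Ro20-1724; cpd 10 min RT; NKH477 200 nM + quinpirole 12 nM, 30 min RT; HTRF cAMP (cAMP-d2/anti-cAMP cryptate), 665/620 nm ratio after 1 h.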

[17] = p53 small molecule agonists, cell-based qHTS assay with rat liver microsomes (AID 1963578)
Summary of the method: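 Metabolic activation is supplied by rat liver microsomes with NADPH (each 0.5 mg/mL final). p53RE-bla cells incubate with compound 16 h at 37 C; reporter activity is measured by LiveBLAzer fluorescence.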

[18] = p53 small molecule agonists, cell-based qHTS assay (AID 1963582; active = well fitted activation curve with a large enough effect in the signal ratio in the repeat runs, not every such curve was filed as active; the % refers to the signal ratio)
Summary of the method: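 p53RE-bla beta-lactamase reporter cells rested 5 h at 37 C/5% CO2, then received compounds in DMSO by pin transfer and were incubated 16 h at 37 C. LiveBLAzer B/G FRET substrate was loaded for 2 h at room temperature before fluorescence reading.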

[19] = target: Beta-2 adrenergic receptor (Homo sapiens) (UniProt P07550); assay: Adrenergic beta2 receptor (ADRB2) small molecule agonists, cell-based qHTS assay (AID 1963593);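 also: CHO cells stably overexpressing human ADRB2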
Summary of the method: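 CHO cells stably over-expressing ADRB2 were plated overnight at 37C, then dosed with compounds plus a stimulation mix containing 100uM IBMX and 25uM Ro-20-1724 for 0.5hr at room temperature. cAMP was measured by HTRF competition, 1hr.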

[20] = p53 small molecule agonists, cell-based qHTS assay with human liver microsomes (AID 1963577);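 also: p53 response element beta-lactamase reporter cells with liver microsomes plus NADPH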
Summary of the method: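 Steps: plate p53RE-bla cells, incubate 5 h at 37 C; add compound in DMSO; add microsomes (0.5 mg/mL final) and NADPH (0.5 mg/mL final); incubate 16 h at 37 C; add LiveBLAzer, 2 h RT; read fluorescence.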

| Compound | Potency [1] | Potency [2] | Potency [3] | Potency [4] | Potency [5] | Potency [6] | Potency [7] | Potency [8] | Potency [9] | Potency [10] | Potency [11] | Potency [12] | Potency [13] | Potency [14] | Potency [15] | Potency [16] | Potency [17] | Potency [18] | Potency [19] | Potency [20] |
| --- | --- | --- | --- | --- | --- | --- | --- | --- | --- | --- | --- | --- | --- | --- | --- | --- | --- | --- | --- | --- |
| Nc1c(S(=O)(=O)O)cc(Br)c2c1C(=O)c1ccccc1C2=O | inactive and 30.6 µM (active) | inactive | inactive | inactive | inactive | inactive | inactive | inactive | inactive | inactive | inactive | inactive | inactive | inactive | inactive | inactive |  |  |  |  |
| N#Cc1ccc(C2CCCc3cncn32)cc1 (centres undefined) | inactive | inactive | inactive | inactive | inactive | inactive | inactive | inactive | inactive | inactive | inactive | inactive | inactive | inactive | inactive | inactive | inactive | inactive | inactive |  |
| O=C1C(O)=C(O)C(=O)C(O)=C1O | inactive | inactive | inactive |  | inactive | inactive | inactive | inactive | 0.0477 µM (active) | inactive | inactive | inactive | inactive | inactive | inactive | inactive | inactive | inactive | inactive | inactive |
| CC(=O)Oc1ccccc1C(=O)Nc1ncc([N+](=O)[O-])s1 | 55.6 µM (active) | 39.3 µM (active) and 29.8 µM (active) | inactive | inactive | inactive |  | 11.7 µM (active) |  | inactive | inactive | inactive |  |  | inactive | inactive | inactive | inactive | inactive |  | inactive |
| CC/C=C\CCOC(=O)C(C)C | inactive | inactive | inactive |  | inactive | inactive | inactive | inactive | inactive | inactive | inactive | inactive | inactive | inactive | inactive | inactive | inactive | inactive | inactive | inactive |
| O=C(O)C1CCC(C(=O)O)CC1 (centres undefined) | inactive | inactive | inactive | inactive | inactive | inactive | inactive | inactive |  | inactive | inactive | inactive |  | inactive | inactive | inactive |  | inactive | inactive | inactive |
| Nc1nc(N)nc(-c2ccccc2)n1 | inactive | inactive | inactive | inactive | inactive | inactive | inactive | inactive | inactive | inactive | inactive | inactive | inactive | inactive | inactive | inactive |  |  |  |  |
| CCCC(O)C(O)CO (centres undefined) | inactive | inactive | inactive | inactive | inactive | inactive | inactive | inactive | inactive | inactive | inactive | inactive | inactive | inactive | inactive | inactive | inactive | inactive | inactive |  |
| CC/C=C\CCOC(=O)CC | inactive | inactive | inactive | inactive | inactive | inactive | inactive | inactive | inactive | inactive | inactive | inactive | inactive | inactive |  | inactive |  | inactive | inactive | inactive |
| O=Cc1ccc(C(=O)O)cc1 | inactive | inactive | inactive |  | inactive | inactive | inactive | inactive | inactive | inactive | inactive | inactive | inactive | inactive | inactive | inactive | inactive | inactive | inactive | inactive |
| C/C=C/C(=O)O | inactive | inactive | inactive | inactive | inactive | inactive | inactive | inactive | inactive | inactive | 93.3 nM (active) and inactive | inactive | inactive | inactive | inactive | inactive |  |  |  |  |
| CO[C@@H]1[C@@H](O[C@@H]2O[C@H](C)[C@@H](O[C@H]3C[C@@](C)(O)[C@@H](O)[C@H](C)O3)[C@H](N(C)C)[C@H]2O)[C@@H](CC=O)C[C@@H](C)[C@@H](O[C@@H]2CC[C@H](N(C)C)[C@@H](C)O2)/C=C/C=C/C[C@@H](C)OC(=O)C[C@H]1OC(C)=O | inactive | inactive | inactive | inactive | inactive |  |  |  | inactive | inactive | inactive | inactive | inactive | inactive | inactive | inactive | inactive | inactive |  | inactive |
| CC(=O)NC(Cc1ccccc1)C(=O)O (centres undefined) | inactive | inactive | inactive |  | inactive | inactive | inactive | inactive | inactive | inactive | inactive | inactive | inactive | inactive | inactive | inactive | inactive | inactive | inactive | inactive |
| O=C(c1ccccc1)c1ccccc1O | inactive | inactive | inactive | inactive | inactive | inactive | inactive | inactive | inactive | inactive | inactive |  | inactive | inactive | inactive | inactive |  |  |  |  |
| CC1(C)O[C@@H]2C[C@H]3[C@@H]4C[C@H](F)C5=CC(=O)C=C[C@]5(C)[C@@]4(F)[C@@H](O)C[C@]3(C)[C@]2(C(=O)CO)O1 | inactive | inactive | inactive | inactive | inactive | inactive | inactive |  |  |  |  |  |  | inactive | inactive | inactive |  |  | inactive |  |
